We go through nine compounds from PubChem BioAssay (NCI).

Molecules are shown by their SMILES. This is part of a sample that, as a whole, favours compounds with a hit. Of some 79,000 tested, about 15% had one in any assay. A number with no mark means an inactive call. Calls of active or inactive are those of the source. No stated cut-off is given here; in the data, active means growth inhibition above about 70%; inactive means the rest. Where a SMILES comes first, the peptide text is derived from it. The star is where a group is joined. Cbz = O=C(OCc1ccccc1)*; CH2Cl = ClC*

Assay [1] in a line: NCI Yeast Anticancer Drug Screen. Data for the rad50 strain (AID 155).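 Further: 0% = growth of vehicle-only cultures of the same strain.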 The following applies: S. cerevisiae rad50 strain growth inhibition, active compounds read high. In short, it runs like this:
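A DNA repair-deficient yeast mutant serves as the test organism; compound-induced growth inhibition is calculated against vehicle-treated cells.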

Assay [2] is described as follows: NCI Yeast Anticancer Drug Screen. Data for the mec2-1 strain (AID 157). To be noted: S. cerevisiae mec2-1 strain, active compounds read high. An outline of the steps:
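Growth inhibition is read against vehicle-treated controls after compound exposure of the mec2-1 yeast strain, which is defective in DNA damage repair or cell cycle control.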

The nature of assay [3]: NCI Yeast Anticancer Drug Screen. Data for the sgs1 mgt1 strain (AID 161).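 Further: 0% = growth of cultures given vehicle only.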 To be noted: S. cerevisiae sgs1 mgt1 strain, active compounds read high. In short, it runs like this: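 Percent growth inhibition was derived by comparing compound-exposed mutant yeast with vehicle-exposed cultures. The strain carries alterations in DNA damage repair.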
The nature of assay [4]: NCI Yeast Anticancer Drug Screen. Data for the cln2 rad14 strain (AID 165).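 Further: 0% = growth equal to vehicle treated cultures.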 The following applies: S. cerevisiae cln2 rad14 strain, active compounds read high. In short, it runs like this: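 Growth inhibition, relative to vehicle-treated controls, is the read-out. The test organism is a yeast strain with defined genetic alterations, cln2 rad14.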
A short description of assay [5]: NCI Yeast Anticancer Drug Screen. Data for the bub3 strain (AID 167). To be noted: S. cerevisiae bub3 mutant strain, active compounds read high. An outline of the steps:
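Inhibition values come from growth of compound-treated mutant yeast normalised to vehicle-treated controls.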

Assay [6] is described as follows: NCI Yeast Anticancer Drug Screen. Data for the mlh1 rad18 strain (AID 175). To be noted: S. cerevisiae mlh1 rad18 strain growth inhibition, active compounds read high. In short, it runs like this: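 Cells of a genetically altered yeast strain, deficient in DNA damage repair, were treated with compound. Their growth was then compared with that of vehicle-treated cultures to give inhibition.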

Where [7] appears, read: at 5.0 µM (retest, dose inferred, filed as 0.5).
The mark [8] stands for this setting: at 50.0 µM (retest, dose inferred, filed as 5.0).

For the compound `CC1=NN(c2ccccc2)C(=O)C12[C@H](c1ccccc1)C2(C#N)C#N` (some centres not stated), the growth inhibition was 34% in assay [1] (setting [7]); 92% (active) in assay [1] (setting [8]); 84% (active) in assay [1] (at 50.0 µM); 37% in assay [2] (setting [7]); 78% (active) in assay [2] (setting [8]); 54% in assay [2] (at 50.0 µM). Also, the growth inhibition in assay [3] (setting [7]) is 46%; in assay [3] (setting [8]), 96% (active); in assay [3] (at 50.0 µM) it was 87.3% (active); in assay [4] (setting [7]) it was 25%; in assay [4] (setting [8]), 74% (active); in assay [4] (at 50.0 µM), 66.4%. For the same compound, the growth inhibition in assay [5] (setting [7]) was 41%; in assay [5] (setting [8]), 81% (active); in assay [5] (at 50.0 µM), 77.6% (active); in assay [6] (setting [7]) it was 41%; in assay [6] (setting [8]) it was 87% (active); in assay [6] (at 50.0 µM) it was 75.8% (active).
As for `COC(=O)NC1CCCCCCCCCCC1I` (configuration not stated), the growth inhibition in assay [1] (setting [7]) is -4%; in assay [1] (setting [8]), 97% (active); in assay [1] (at 50.0 µM) it was 98.5% (active); in assay [2] (setting [7]), 14%; in assay [2] (setting [8]), 99% (active); in assay [2] (at 50.0 µM), 82.3% (active). Further, the growth inhibition in assay [3] (setting [7]) is -5%; in assay [3] (setting [8]), 99% (active); in assay [3] (at 50.0 µM), 17.1%; in assay [4] (setting [7]) it was 19%; in assay [4] (setting [8]), 99% (active); in assay [4] (at 50.0 µM) it was -2.05%. In addition, the growth inhibition in assay [5] (setting [7]) was -5%; in assay [5] (setting [8]), 99% (active); in assay [5] (at 50.0 µM) it was 3.35%; in assay [6] (setting [7]) it was 5%; in assay [6] (setting [8]), 98% (active); in assay [6] (at 50.0 µM), 99% (active).
With `COc1ccc(-c2cc3ccccc3c(=O)n2Cc2ccccc2)cc1`, the growth inhibition is 8% in assay [1] (setting [7]); 66% in assay [1] (setting [8]); 78.3% (active) in assay [1] (at 50.0 µM); 11% in assay [2] (setting [7]); 74% (active) in assay [2] (setting [8]); 88.4% (active) in assay [2] (at 50.0 µM). The growth inhibition is 13% in assay [3] (setting [7]); 73% (active) in assay [3] (setting [8]); 83.7% (active) in assay [3] (at 50.0 µM); 6% in assay [4] (setting [7]); 57% in assay [4] (setting [8]); 74% (active) in assay [4] (at 50.0 µM). For the same compound, the growth inhibition in assay [5] (setting [7]) was 8%; in assay [5] (setting [8]) it was 63%; in assay [5] (at 50.0 µM), 89.3% (active); in assay [6] (setting [7]) it was 11%; in assay [6] (setting [8]), 66%; in assay [6] (at 50.0 µM), 79.3% (active).
For `CC(=O)OC1COC(n2ccc3cc(Br)c([N+](=O)[O-])cc32)C(OC(C)=O)C1OC(C)=O` (configuration not stated), the growth inhibition in assay [1] (setting [7]) is -16%; in assay [1] (setting [8]) it was 2%; in assay [1] (at 50.0 µM) it was 69.7%; in assay [2] (setting [7]), -5%; in assay [2] (setting [8]) it was 8%; in assay [2] (at 50.0 µM) it was 4.55%. Further, the growth inhibition is -25% in assay [3] (setting [7]); 47% in assay [3] (setting [8]); 78% (active) in assay [3] (at 50.0 µM); -45% in assay [4] (setting [7]); 3% in assay [4] (setting [8]); 5.45% in assay [4] (at 50.0 µM). In addition, the growth inhibition in assay [5] (setting [7]) is -23%; in assay [5] (setting [8]) it was 71% (active); in assay [5] (at 50.0 µM), 83.5% (active); in assay [6] (setting [7]) it was -27%; in assay [6] (setting [8]), 36%; in assay [6] (at 50.0 µM), 47.9%.
Take `CC(C)CC(NC(=O)OCc1ccccc1)C(=O)NC(Cc1ccccc1)C(=O)CCl` (stereo not drawn) (Cbz-Leu-Phe-CH2Cl; configuration not given here): the growth inhibition in assay [1] (setting [7]) is 43%; in assay [1] (setting [8]), 62%; in assay [1] (at 50.0 µM), 28.9%; in assay [2] (setting [7]), 48%; in assay [2] (setting [8]) it was 86% (active); in assay [2] (at 50.0 µM) it was 58.5%. Further, the growth inhibition in assay [3] (setting [7]) is 27%; in assay [3] (setting [8]) it was 46%; in assay [3] (at 50.0 µM), 53.8%; in assay [4] (setting [7]), 16%; in assay [4] (setting [8]) it was 52%; in assay [4] (at 50.0 µM), -8.15%. Moreover, the growth inhibition in assay [5] (setting [7]) is 51%; in assay [5] (setting [8]) it was 77% (active); in assay [5] (at 50.0 µM), 87.5% (active); in assay [6] (setting [7]), 46%; in assay [6] (setting [8]), 74% (active); in assay [6] (at 50.0 µM) it was 54.9%.
On to `C=CC(C)(CCC=C(C)C)OC(=O)Nc1ccccc1` (configuration not stated), for which the growth inhibition in assay [1] (setting [7]) is 19%; in assay [1] (setting [8]) it was -13%; in assay [1] (at 50.0 µM), -7.2%; in assay [2] (setting [7]), 2%; in assay [2] (setting [8]), -25%; in assay [2] (at 50.0 µM) it was -12.7%. Further, the growth inhibition in assay [3] (setting [7]) was -10%; in assay [3] (setting [8]), 13%; in assay [3] (at 50.0 µM), 16.1%; in assay [4] (setting [7]), -2%; in assay [4] (setting [8]), 6%; in assay [4] (at 50.0 µM), -7.95%. For the same compound, the growth inhibition is 0% in assay [5] (setting [7]); -14% in assay [5] (setting [8]); 8.05% in assay [5] (at 50.0 µM); -2% in assay [6] (setting [7]); 24% in assay [6] (setting [8]); -4.25% in assay [6] (at 50.0 µM).
On to `CN(C)c1ccc(/C=C(/NC(=O)c2ccccc2)c2nc3ccc(Cl)cc3[nH]2)cc1`, for which the growth inhibition in assay [1] (setting [7]) is 16%; in assay [1] (setting [8]), 16%; in assay [1] (at 50.0 µM), 64.7%; in assay [2] (setting [7]), 6%; in assay [2] (setting [8]) it was 6%; in assay [2] (at 50.0 µM), 68.3%. Besides, the growth inhibition in assay [3] (setting [7]) was -2%; in assay [3] (setting [8]) it was -2%; in assay [3] (at 50.0 µM), 67.2%; in assay [4] (setting [7]), 16%; in assay [4] (setting [8]), 16%; in assay [4] (at 50.0 µM), 60.5%. Besides, the growth inhibition in assay [5] (setting [7]) was -8%; in assay [5] (setting [8]) it was -8%; in assay [5] (at 50.0 µM) it was 71.5% (active); in assay [6] (setting [7]), -25%; in assay [6] (setting [8]) it was -25%; in assay [6] (at 50.0 µM) it was 73.8% (active).
With `CC(=O)Nc1c(Cl)ccc2c1Cc1cc([N+](=O)[O-])ccc1-2`, the growth inhibition in assay [1] (setting [7]) was 19%; in assay [1] (setting [8]), 92% (active); in assay [1] (at 50.0 µM), 91% (active); in assay [2] (setting [7]), 2%; in assay [2] (setting [8]) it was 19%; in assay [2] (at 50.0 µM) it was 45.8%. Further, the growth inhibition in assay [3] (setting [7]) was 6%; in assay [3] (setting [8]), -39%; in assay [3] (at 50.0 µM), 49.5%; in assay [4] (setting [7]) it was -3%; in assay [4] (setting [8]), 44%; in assay [4] (at 50.0 µM) it was 47.9%. The growth inhibition in assay [5] (setting [7]) is -7%; in assay [5] (setting [8]), 10%; in assay [5] (at 50.0 µM), 10.7%; in assay [6] (setting [7]), -9%; in assay [6] (setting [8]) it was 66%; in assay [6] (at 50.0 µM), 90.8% (active).
Consider `CCCCCCCCC1N(C)CCCN1C`, for which the growth inhibition in assay [1] (setting [7]) was -76%; in assay [1] (setting [8]), 97% (active); in assay [1] (at 50.0 µM), 99.5% (active); in assay [2] (setting [7]), -51%; in assay [2] (setting [8]), 98% (active); in assay [2] (at 50.0 µM), 99.6% (active). Besides, the growth inhibition is -37% in assay [3] (setting [7]); 98% (active) in assay [3] (setting [8]); 49% in assay [3] (at 50.0 µM); -56% in assay [4] (setting [7]); 98% (active) in assay [4] (setting [8]); 98.3% (active) in assay [4] (at 50.0 µM). In addition, the growth inhibition in assay [5] (setting [7]) was -52%; in assay [5] (setting [8]), 98% (active); in assay [5] (at 50.0 µM), 99% (active); in assay [6] (setting [7]), -102%; in assay [6] (setting [8]), 98% (active); in assay [6] (at 50.0 µM) it was 99.5% (active).
